Hit rate of the full screen: of about 39,000 compounds, about 1,500 (3.8%) were called active. Shown is part of a subset that was picked to be rich in actives.
Test system: HSkMC (human skeletal muscle cells)
Assay: cytotoxicity call (relative viability < 0.9)
Conditions: 10 µM

Structure (SMILES)	cytotoxicity call
C[C@H]1CN([C@@H](C)CO)C(=O)c2cccc(NC(=O)c3ccncc3)c2O[C@H]1CN(C)C(=O)Nc1ccc2c(c1)OCO2	inactive
C[C@H]1CN([C@@H](C)CO)C(=O)c2cccc(NC(=O)Nc3ccccc3)c2O[C@@H]1CN(C)Cc1ccc(C(F)(F)F)cc1	active
C[C@@H]1CN([C@@H](C)CO)C(=O)c2cccc(NC(=O)C3CCOCC3)c2O[C@H]1CN(C)Cc1ccncc1	inactive
C[C@H]1CN([C@@H](C)CO)C(=O)Cc2cc(NC(=O)CCC(F)(F)F)ccc2O[C@H]1CN(C)Cc1ccc(-c2ccccc2)cc1	inactive
COCC#Cc1ccc2c(c1)O[C@H](CN(C)C(=O)c1ccccc1)[C@@H](C)CN([C@@H](C)CO)S2(=O)=O	inactive
CNC(=O)C[C@@H]1CC[C@@H]2[C@H](COC[C@H](O)CN2C(=O)c2ccccn2)O1	inactive
CC(C)NC(=O)Nc1cccc2c1O[C@@H](CN(C)Cc1ccc3c(c1)OCO3)[C@@H](C)CN([C@H](C)CO)C2=O	inactive
COc1ccc(CN(C)C[C@@H]2OCCCC[C@@H](C)Oc3ccc(NC(=O)Nc4ccc(C(F)(F)F)cc4)cc3C(=O)N([C@H](C)CO)C[C@H]2C)cc1	active
C[C@H]1CN([C@@H](C)CO)C(=O)c2cc(NC(=O)Nc3ccc(C(F)(F)F)cc3)ccc2O[C@H]1CN(C)S(=O)(=O)c1ccc(Cl)cc1	inactive
C[C@@H]1CN([C@@H](C)CO)C(=O)c2cccc(NC(=O)Nc3cccc4ccccc34)c2O[C@H]1CN(C)S(=O)(=O)c1ccccc1	inactive
COc1cccc(S(=O)(=O)N2C[C@H](O)COC[C@@H]3O[C@H](CC(=O)N4CCOCC4)CC[C@H]32)c1	inactive
CN1C(=O)c2cc(NC(=O)C3CCOCC3)ccc2OC[C@@H]2O[C@@H](CC(=O)NCc3ccccc3F)CC[C@@H]21	inactive
CO[C@@H](CN(C)S(=O)(=O)c1ccc(C)cc1)[C@@H](C)CN([C@@H](C)CO)S(=O)(=O)c1cccc(Cl)c1	inactive
Cc1ccc(S(=O)(=O)N(C)C[C@H]2Oc3ccc(NC(=O)C4CC4)cc3C(=O)N([C@H](C)CO)C[C@@H]2C)cc1	inactive
C[C@@H]1CN([C@H](C)CO)C(=O)c2cccc(NC(=O)Nc3ccccc3)c2O[C@H]1CN(C)Cc1ccc(C(F)(F)F)cc1	active
C[C@@H]1CCCCO[C@H](CN(C)C(=O)CCC(F)(F)F)[C@H](C)CN([C@H](C)CO)C(=O)c2cc(NC(=O)CCC(F)(F)F)ccc2O1	inactive
COc1ccc(CN(C)C[C@H]2OCCCC[C@H](C)Oc3ccc(NC(=O)Nc4ccc(C(F)(F)F)cc4)cc3C(=O)N([C@H](C)CO)C[C@@H]2C)cc1	active

Reference: the antibiotic and cytotoxicity screens of Wong et al. (2023)
